According to PubChem BioAssay AID460 (PCMD, 2006):
In all, about 58,000 compounds went through this assay and about 100 (0.17%) were called active. The sample as a whole holds a higher share of actives than the screen did. A number with no mark means an inactive call. Cut-off read from the data, not from the text of the source: active = inhibition above about 45%; inactive = the rest. Where a SMILES comes first, the peptide text is derived from it. The star is where a group is joined. Bz = O=C(c1ccccc1)*

These compounds were tested against Procathepsin L (Homo sapiens) (UniProt P07711) (assay: inhibitors of human cathepsin L, biochemical (AID 460;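 note: 0% = enzyme with no compound and 100% = no enzyme blank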)). Conditions: purified cathepsin L, fluorogenic substrate, fluorescence; hits give high values;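 tested at 10 µM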.
Chain of Procathepsin L (Homo sapiens) (P07711 114-288 limits assumed): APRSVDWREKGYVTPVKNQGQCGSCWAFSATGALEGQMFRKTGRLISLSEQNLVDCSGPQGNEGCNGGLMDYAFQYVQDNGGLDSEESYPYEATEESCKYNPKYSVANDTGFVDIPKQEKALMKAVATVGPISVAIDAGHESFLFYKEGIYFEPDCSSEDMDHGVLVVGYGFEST
Chain of Procathepsin L (Homo sapiens) (P07711 292-333 limits assumed): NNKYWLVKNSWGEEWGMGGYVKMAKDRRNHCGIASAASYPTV
COc1ccc(-c2ccnc(SCC(=O)N3CCOCC3)n2)cc1 was tested, and the inhibition was 11.9%. c1ccc(-c2noc(-c3cccs3)n2)nc1 was tested, and the inhibition was 0.38%. Work on Cc1nc2ccc(NC(=O)N3CCC(c4ccccc4)C3)cc2nc1C (stereo not given) yielded an inhibition of -130%. CCOC(=O)c1[nH]c2ccc(C)cc2c1N=C(C)N(C)C was tested, and the inhibition was 0.54%. CC(=O)N=c1ncn(CC(COC(C)=O)OC(C)=O)c2nc[nH]c12 (stereo not given) was tested, and the inhibition was -1.89%. O=C(NCC1CCCO1)C(C(=O)c1ccccc1)n1cc(Cl)ccc1=O (stereo not given) was tested, and the inhibition was -10.2%. With Fc1c(F)c(C(F)(F)F)c(F)c(F)c1N1CCN(c2ccc3nnc(C(F)(F)F)n3n2)CC1 the inhibition was -17%. With COC(=O)c1cc(S(=O)(=O)NC2CCN(Cc3ccccc3)CC2)cn1C the inhibition was -7.14%. CN(C(=O)c1ccno1)c1nnc(-c2cccnc2)s1 gave an inhibition of -4.38%. Cn1c(=O)c2cn(-c3cccc4ccccc34)cc2n(C)c1=O showed an inhibition of 6.9%. In the case of Cc1ccc(-c2cc(C(F)(F)F)n3nc(C(=O)N4CCCC4)cc3n2)cc1, the inhibition is reported as -2.27%. In the case of Cc1ccc(N2C(=O)CC(NCc3ccc4c(c3)OCO4)C2=O)cc1Cl (stereo not given), the inhibition is reported as -2.37%. Work on NC(=O)c1ccsc1NC(=O)c1ccco1 yielded an inhibition of 3.89%. C=CCn1c(=N)n(CC(O)COc2ccc(OC)cc2)c2ccccc21 (stereo not given) showed an inhibition of 0.78%. In the case of N#CC(C(=O)c1ccc(S(=O)(=O)N2CCCCCC2)cc1)c1nc2ccccc2[nH]1 (stereo not given), the inhibition is reported as -6.58%. CCc1nnc(NC(=O)CCC(=O)O)s1 showed an inhibition of 3.51%. With O=C(CS(=O)(=O)c1cn(Cc2cccc(F)c2)c2ccccc12)N1CCCCC1 the inhibition was 17.3%. CN1c2ccccc2-c2nc3ccccc3n2C1c1ccco1 (stereo not given) was tested, and the inhibition was -450%. COc1ccc2occ(C(=O)c3ccc(N=C(C)N(C)C)cc3)c2c1 gave an inhibition of 1.28%. Compound CCCC(=O)C1=C(N(C)c2ccccc2)CC(C)(C)C(C(=O)OC)C1=O (stereo not given) has an inhibition of -1.31%. Compound CCN(CC)S(=O)(=O)c1cccc(C(=O)Nc2ccccc2)c1 has an inhibition of -8.69%. CCCC1CC(C)(C(=O)Cn2[nH]c(=O)ccc2=O)OC1=O (stereo not given) gave an inhibition of 3.89%. Work on COc1ccc2[nH]c(=O)c(CN(CC3CCCO3)C(=O)Nc3ccccc3)cc2c1 (stereo not given) yielded an inhibition of -6.3%. Compound COc1ccc(-c2nnn(Cc3nc(N)nc(N4CCCCC4)n3)n2)cc1 has an inhibition of -3.62%. Compound COc1ccc(C(=O)NCCc2ccc(S(N)(=O)=O)cc2)cc1OC has an inhibition of 15.1%. O=C(/C(=N\O)n1cncn1)c1ccc(Br)cc1Br gave an inhibition of 5.57%. In the case of CCCn1c(=NC(C)=O)c(C(=O)OCC)cc2c(=O)n3ccccc3nc21, the inhibition is reported as -149%. Work on CCCCOc1ccc(-c2ncc(C(=O)OCC)c(N)n2)cc1 yielded an inhibition of 4.53%. With CC(=O)Nc1nc(C)c(Cc2ccccc2)c(=O)[nH]1 the inhibition was -7.6%. CCn1c(-c2cc(OC)ccc2OC)csc1=Nc1c(C)n(C)n(-c2ccccc2)c1=O showed an inhibition of -2.42%. Work on Cc1ccc(C2(c3ccc(C)cc3)NC(=O)N(Cc3c(C)noc3C)C2=O)cc1 yielded an inhibition of 13.3%. c1ccc2cc(OCCN3CCCC3)ccc2c1 was tested, and the inhibition was 17.4%. In the case of COc1ccc(OCCCON2C(=O)c3ccccc3C2=O)cc1, the inhibition is reported as -4.83%. CCCOC(=O)CC1C(=O)NCCN1Cc1ccc(F)cc1 (stereo not given) gave an inhibition of -5.6%. With COc1ccccc1CNC(=O)C1CCN(S(C)(=O)=O)CC1 the inhibition was 2.28%. For COc1ccc(C2CC(c3ccccc3)Nc3ncnn32)cc1 (stereo not given), the inhibition was 20.2%. With CN1CCN(S(=O)(=O)c2ccc3[nH]cc(C(=O)O)c(=O)c3c2)CC1 the inhibition was -3.14%. With O=C(CN1C(=O)CCC1=O)Nc1ccc(S(=O)(=O)N2CCOCC2)cc1 the inhibition was 5.22%. CC(C)c1ccc(OCC(O)Cn2cnc3ccccc32)cc1 (stereo not given) was tested, and the inhibition was -5.57%. COC(=O)c1ccc(CN(c2ccccc2OC)S(=O)(=O)c2cccs2)o1 was tested, and the inhibition was 14%. Cc1nc(-c2ccc(NC(=O)c3cccs3)cc2)cs1 was tested, and the inhibition was 6.73%. Cc1cc(NC(=O)c2cnn3cccnc23)n(-c2ccccc2)n1 showed an inhibition of 1.38%. Work on CC1(C)Oc2ccc3ccc(=O)oc3c2/C(=C/NCCO)C1=O yielded an inhibition of 14.3%. Work on COc1ccc(CCN=C2SCC(=O)N2C)cc1OC yielded an inhibition of 11.7%. C=CCNC(=O)c1ccc(C)c(Br)c1 showed an inhibition of 21.6%. With c1ccc(CSc2nnc(-c3ccco3)c(-c3ccco3)n2)cc1 the inhibition was 10.8%. For COc1ccc(Br)cc1/C=N/n1c(C)nnc1C, the inhibition was 12.8%. CC1CCc2c(sc3c2C2=NS(=O)(=O)CCN2C=N3)C1 (stereo not given) was tested, and the inhibition was 0.12%. Work on COc1ccc(NC(=O)CN2CCN(S(=O)(=O)c3ccc(F)cc3)CC2)cc1Cl yielded an inhibition of 20.1%. Work on Cc1ccc(S(=O)(=O)n2nc(OC(=O)C(C)(C)C)cc2N)cc1 yielded an inhibition of 9.62%. O=c1cc(O)nc(SCc2ccccc2Cl)[nH]1 was tested, and the inhibition was -2.97%. Work on CC(=O)Oc1ccc2c(C)c(CC(C)O)c(=O)oc2c1 (stereo not given) yielded an inhibition of -70.3%. CC(=O)N1C(=O)C2(Nc3ccccc3N2)c2ccccc21 gave an inhibition of 1.65%. With COC(=O)c1cc(OC)c(OC)cc1NC(=O)C1CCCO1 (stereo not given) the inhibition was 17.4%. CCn1cc(C(=O)NCc2ccc(OC)cc2OC)c(=O)c2ccc(C)nc21 showed an inhibition of -0.88%. Cn1c(=O)c(C(=O)Nc2ncccn2)c(O)c2ccccc21 showed an inhibition of -15.3%. CCCCC(CC)C(=O)Nc1ccc(Cl)cn1 (stereo not given) was tested, and the inhibition was 1.2%. c1ccc(-n2ncc3c2ncn2c(C4CCCCC4)nnc32)cc1 was tested, and the inhibition was 1.98%. In the case of N#Cc1c(N)n(CCOC(=O)c2ccc(Cl)cc2)c2nc3ccccc3nc12, the inhibition is reported as -4.03%. Compound CCN(CC(=O)Nc1ccc2c(c1)OCCO2)Cc1cc(=O)oc2cc(C)c(C)cc12 has an inhibition of 0.7%. In the case of Fc1ccccc1OCCCCn1cncn1, the inhibition is reported as -6.79%. In the case of COc1cc(C2C(C#N)=C(C)NC3=C2C(=O)CC(C)(C)C3)ccc1O (stereo not given), the inhibition is reported as 4.18%. With COc1ccc(CCNc2ncnc3nc[nH]c23)cc1OC the inhibition was -2.05%. In the case of CCOC(=O)C(CC)Sc1ncnc2c1nnn2-c1ccc(F)cc1 (stereo not given), the inhibition is reported as 7.22%. CC(C)(C)c1cc(CN2CCN(CCC#N)CC2)cc(C(C)(C)C)c1O was tested, and the inhibition was 4.94%. CC(=O)Oc1cc2c(C(=O)NCCN3CCOCC3)c(C)oc2c2ccccc12 showed an inhibition of -9.79%. Compound CC(=O)Nc1ccc(S(=O)(=O)N2CCN(C3CCCCCCC3)CC2)cc1 has an inhibition of 7.05%. Work on Cc1ccc(S(=O)(=O)C2(S(=O)(=O)c3ccc(C)cc3)CCCC2)cc1 yielded an inhibition of -3.77%. CC1=NC2(CCCc3c2no[n+]3[O-])N(O)C1(C)C (stereo not given) gave an inhibition of 1.32%. Cc1cccc(N(CC(O)CN(C)C)S(=O)(=O)c2ccccc2)c1 (stereo not given) gave an inhibition of -0.65%. With CCOc1ccccc1C1NC(=O)NC(C)=C1C(=O)OCc1ccco1 (stereo not given) the inhibition was 16.9%. Cc1cccc(OCc2nnc(SCc3nc4cc(C(F)(F)F)ccc4c(=O)[nH]3)o2)c1 showed an inhibition of -0.3%. CCOCCOC(=O)C1=C(C)N(C)C(=O)NC1c1ccccc1F (stereo not given) was tested, and the inhibition was -0.79%. With CCOC(=O)c1cc2c(n(-c3ccc(C)cc3)c1=O)CCCC2=O the inhibition was -1.99%. With O=C(CCN1C(=O)C2C3C=CC(C3)C2C1=O)Nc1ccccc1F (stereo not given) the inhibition was -4.07%. With COc1ccc(CN2CN(C(C)C)CSC2=S)cc1 the inhibition was 17%. NS(=O)(=O)c1ccc(CCNC(=O)Nc2ccc(Cl)cc2)cc1 showed an inhibition of 0.5%. For CSc1cccc(NC(=O)C2CCCN2S(=O)(=O)c2ccc3c(c2)CCC(=O)N3)c1 (stereo not given), the inhibition was 7.66%. For Cc1cccc(N2C(=O)SC(N(CC(=O)O)c3cccc(C)c3)C2=O)c1 (stereo not given), the inhibition was 18.4%. For Cc1ccc(C2CC(c3cccc(Br)c3)n3nc(N)nc3N2)cc1 (stereo not given), the inhibition was 19.9%. Work on O=C(NC1CCCC1)c1ccc(Br)s1 yielded an inhibition of -2.98%. Work on CN(Cc1ccccc1)Cc1ccccc1F yielded an inhibition of 6.62%. Compound CCn1c(CSc2nncn2-c2ccc(OC)cc2)nc2cc(S(=O)(=O)N(C)C)ccc21 has an inhibition of 15%. CCn1c2c(c3ccc(OC)cc31)CCCC2=O was tested, and the inhibition was -5.8%. In the case of O=C(NCCCNC(=O)NC1CCCCC1)NC1CCCCC1, the inhibition is reported as 4.27%. Compound COc1ccc(Cn2cccc(NC(=O)Nc3ccc(C#N)cc3)c2=O)cc1 has an inhibition of -10.3%. COc1ccc(N2CCN(CCNC(=O)CCN3C(=O)COc4ccccc43)CC2)cc1 was tested, and the inhibition was 104% (active). With COC(=O)C1C(=O)CC(C)(O)C(C(=O)OC)C1c1ccc2c(c1)OCO2 (stereo not given) the inhibition was 11.2%. C[N+](C)(C)CCNC(=O)c1c(O)c2c([nH]c1=O)CCCC2 gave an inhibition of 8.42%. With CN(C(=O)C1CCOC1)c1nnc(-c2cccnc2)s1 (stereo not given) the inhibition was 49.5% (active). Work on C=CCc1cccc2cc(C(=O)OCC)c(=O)oc12 yielded an inhibition of 5.84%. Compound O=c1cccc(-c2ccc(Br)cc2)o1 has an inhibition of 11.7%. O=C(Nn1cc(C(=O)N2CCN(c3ccccc3F)CC2)c2ccccc2c1=O)c1cnccn1 was tested, and the inhibition was -5.99%. CCCc1cc(=O)[nH]c(SCC(=O)OCc2ccccc2)n1 gave an inhibition of -7.39%. For Cc1ccccc1-c1ccc(Nc2ccc(C(=O)N3CCOCC3)cc2)nn1, the inhibition was -0.35%. Compound CC(C)CCNC(=O)CN(C(=O)Cn1nnc(-c2ccc(F)cc2)n1)C1CCCC1 has an inhibition of 12.4%. O=C(NC(Cc1ccccc1)C(=O)N1CCCC1C(=O)O)c1ccccc1 (stereo not drawn) (Bz-Phe-Pro-OH; configuration not given here) gave an inhibition of 17.6%. Compound OC1CN=C2Sc3ccccc3N2C1 (stereo not given) has an inhibition of -0.84%. COC(=O)C1=C(C)N(C)C(C)=C(C(=O)OC)C1c1cccc(Br)c1 gave an inhibition of 10.9%. Compound Cc1c(C)c2cc3c4c(oc3c(C)c2oc1=O)CCCC4 has an inhibition of 2.98%. Work on CN(C(=O)COc1ccccc1)c1nnc(-c2ccncc2)s1 yielded an inhibition of -26.7%. COc1cccc(N2C(=O)C3CCCN3C2c2ccc(F)cc2)c1 (stereo not given) showed an inhibition of -5.29%. For Cc1cc(C)c(C(=O)CN2C(=O)CCC2=O)cc1C, the inhibition was 5.02%. C=CCOc1nc2c(c(=O)n(C)c(=O)n2C)n1Cc1ccc(Cl)cc1Cl gave an inhibition of 31.1%. c1ccc(-c2cn3cccnc3n2)cc1 showed an inhibition of -283%.
